# High-throughput results (PubChem BioAssay)
# ERa SRC1 inh = ERα–SRC-1 coactivator interaction inhibitors, primary screen, biochemical, TR-FRET, ERα LBD, estradiol-bound; hit rate 1.7% among 86,000; Estrogen receptor (Homo sapiens), P03372; TR-FRET ER-alpha LBD / SRC-1 peptide; AID 629, 2007; inhibition, % at 25.6 µM; in the data active = inhibition above about 50%;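 also: 0% = receptor plus peptide control and 100% = peptide only without receptor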
# Target sequence (P03372 whole entry, looked up, the tested form may be a part): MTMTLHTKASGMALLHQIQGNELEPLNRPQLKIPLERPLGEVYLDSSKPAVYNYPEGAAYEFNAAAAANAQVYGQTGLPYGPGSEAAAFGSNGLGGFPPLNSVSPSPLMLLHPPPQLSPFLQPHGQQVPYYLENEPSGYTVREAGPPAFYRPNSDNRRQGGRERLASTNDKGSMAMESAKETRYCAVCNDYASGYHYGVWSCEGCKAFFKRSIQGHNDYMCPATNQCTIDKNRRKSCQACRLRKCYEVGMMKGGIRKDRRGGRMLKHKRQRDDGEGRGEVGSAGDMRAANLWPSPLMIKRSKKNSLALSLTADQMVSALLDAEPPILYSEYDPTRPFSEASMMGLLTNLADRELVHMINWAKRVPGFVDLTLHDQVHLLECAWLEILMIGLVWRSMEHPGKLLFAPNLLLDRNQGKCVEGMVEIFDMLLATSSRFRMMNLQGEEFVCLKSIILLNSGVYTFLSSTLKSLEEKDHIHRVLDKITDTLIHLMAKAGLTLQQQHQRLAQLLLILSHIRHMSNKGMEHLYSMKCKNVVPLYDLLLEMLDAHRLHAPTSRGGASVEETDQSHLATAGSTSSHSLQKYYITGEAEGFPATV
# MT1-MMP txn act = MT1-MMP promoter reporter activation – cell-based, luciferase luminescence, primary screen; HT1080 MT1-MMP promoter luciferase reporter, overnight; active compounds read high; activation factor at 10 µM; hit rate 0.16% among 86,000;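 active = activation factor of at least 2 for MT1-MMP transcription at 10 µM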
# Smad3 FoxH1 inh = Smad3/FoxH1 peptide binding inhibitors, primary screen, biochemical, TR-FRET. Mothers against decapentaplegic homolog 3 (Homo sapiens), P84022. TR-FRET Smad3/Dy647-FoxH1 peptide binding, europium anti-His. inhibition, % at 25 µM. hit rate 0.29% among 88,000;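 active = compounds that reduce the energy-transfer binding signal between the protein and its labelled peptide by more than half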;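 also: 0% = Smad3 plus labelled peptide maximal FRET and 100% = peptide-only background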
# ERb coact inh = inhibitors of ERβ-SRC1 coactivator interaction, primary screen, biochemical, TR-FRET, ERβ LBD, SRC-1 peptide | TR-FRET ER-beta LBD / SRC1-Cy5 peptide binding; receptor agonist-loaded with 1 µM estradiol | inhibition, % at 25.6 µM | hit rate 1.3% among 86,000 | AID 633, 2007;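 active = compounds whose percent inhibition of the receptor-coactivator binding signal exceeds about 50% in the single-dose screen, limit read from the data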;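 also: 0% = receptor plus peptide wells without compound and 100% = peptide-only wells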
# MMP13 inh = human MMP13 inhibitors, primary screen, biochemical, FRET peptide cleavage | AID 570, 2006 | inhibition, % at 4 µM | Collagenase 3 (Homo sapiens), P45452 | hit rate 0.07% among 65,000 | MMP-13 fTHP FRET cleavage, Mca fluorescence;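 active = inhibition above the mean of compound-free control plate wells plus 3 SD, cut at about 14% in these data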;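 also: 0% = DMSO wells and 100% = wells with reference MMP-13 inhibitor after basal subtraction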
# ERa coact pot = enhancers of ERα–SRC-1 coactivator binding, primary screen, biochemical, TR-FRET, ERα LBD, low estradiol | Estrogen receptor (Homo sapiens), P03372 | TR-FRET ERalpha-LBD/SRC-Cy5 coactivator binding, 2 h; 100 = basal binding, no effect | coactivator binding (% of control), % at 25.6 µM | hit rate 1.3% among 86,000; in the data active = activity above about 200%;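 also: binding measured in presence of low estradiol as agonist stimulus; 0% = peptide alone without receptor and 100% = receptor with peptide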
# Active calls of the source: *; / = no result given; [ ] = remark or other dose. Most compounds without a hit are left out; they make up all but 3.5% or so of the library.
SMILES,ERa SRC1 inh,MT1-MMP txn act,Smad3 FoxH1 inh,ERb coact inh,MMP13 inh,ERa coact pot
COc1ccc(-n2c(SCC(=O)Nc3nc(C)cs3)nnc2-c2ccoc2C)cc1,9.7,2.2*,0.3,-5.0,/,103.7
O=C(Nc1cccc2ccccc12)N1CCc2ccccc2C1,-20.8,1.3,3.6,-18.6,/,103.3
Cc1ccc(-c2noc(CNc3ccccc3)n2)cc1,-11.8,1.3,1.0,-5.1,/,103.3
Cc1cccc(-n2nnc(C(=O)Nc3ccc(F)cc3)c2N)c1,63.1*[fluorescence artefact?],1.6,4.2,37.0,1.1,70.3
Cc1noc(C)c1C(=O)N1CCN(C(=O)c2sc3cc(Cl)ccc3c2Cl)CC1,-3.6,1.2,8.1,68.6*[fluorescence artefact?],-4.4,111.1
NC1=NC(c2ccccc2Cl)n2c(nc3ccccc32)N1 (centres undefined),1.3,1.2,3.9,-12.5,0.8,91.2
CCCCCn1c(SCC#N)nc2cc(C(=O)NC3CCCCC3)ccc2c1=O,40.0,1.3,20.6,37.0,-0.5,164.0
O=C(c1cc2sccc2n1Cc1ccccc1)N1CCCc2ccccc21,-7.4,/,-3.1,-3.4,/,126.7
O=C(NC1CCSC1=O)c1ccc(Cl)cc1 (centres undefined),-7.7,/,-3.3,-12.8,/,119.2
COc1cc(OC)cc(C(=O)Nc2ccc(-n3cnnn3)c(C)c2)c1,-5.6,1.6,11.5,-7.7,0.2,126.8
CCOC(=O)c1[nH]c(C)c(C(=O)OCC(=O)N2CCc3ccccc32)c1C,4.9,1.1,-2.0,-1.6,/,94.1
CC(C)(C)NC(=O)NC(=O)Cn1cc(C(F)(F)F)ccc1=O,2.5,1.2,2.1,19.7,0.1,101.7
CN(C)c1ccc(-c2nnc(-c3ccc(S(=O)(=O)C(F)F)cc3)o2)cc1,54.6*[fluorescence artefact?],1.2,2.6,23.7,-2.8,241.1*
O=C(Nc1nc(-c2ccc(S(=O)(=O)N3CCCCCC3)cc2)cs1)c1ccccc1,-10.0,0.9,0.4,-4.3,/,696.4*[fluorescence artefact?]
Cc1cc(NC(=O)CSc2nc3c(c(-c4cccnc4)c2C#N)CCC3)no1,21.6,1,-295.8,18.6,5.7,257.7*[fluorescence artefact?]
COc1cc(OC)cc(-c2nnc(Nc3nc4c(F)cccc4s3)o2)c1,34.1,1,-3.5,32.8,-94.5,435.6*[fluorescence artefact?]
CCOc1ccccc1C(=O)Nc1ccc2nc(N3CCN(c4ncccn4)CC3)cc(C)c2c1,73.3*,0.7,-17.3,35.1,-0.4,303.4*[fluorescence artefact?]
Cc1nc(C)c(C(=O)Nc2nc3c(C)cccc3s2)o1,91.6*[fluorescence artefact?],1.3,4.4,90.7*[fluorescence artefact?],3.2,26.4
Cc1onc(-c2ccccc2Cl)c1C(=O)Nc1cccc2nsnc12,-1.8,1.1,-1.6,-10.0,-44.6,262.6*[fluorescence artefact?]
CCCn1cc(SCC(=O)NCc2ccc3c(c2)OCO3)c2ccccc21,-5.9,/,-1.3,-6.3,/,106.8
CCNC(=O)C1CC(=O)N(c2ccc(Br)cc2)C1 (centres undefined),-2.1,1.2,-5.2,-9.7,2.7,116.1
c1cc(CNc2ccc(N3CCOCC3)cc2)ccn1,17.0,1.2,2.5,25.9,/,90.1
COCCN(CCOC)S(=O)(=O)c1ccc(C(=O)Nc2nc(-c3ccncc3)cs2)cc1,9.3,1,1.6,2.7,5.6,211.4*
CSc1nc(-c2ccco2)cc(-c2ccccc2)c1C#N,-1.3,1,7.7,9.5,-5.7,98.0
CCCN1C2=C(C(=O)CCC2)C(c2ccc(F)cc2)C2=C1c1ccccc1C2=O (centres undefined),-30.4,1.2,1.0,-27.8,/,93.1
SMILES,ERa SRC1 inh,MT1-MMP txn act,Smad3 FoxH1 inh,ERb coact inh,MMP13 inh,ERa coact pot
C[C@]12CC[C@@H]3c4ccc(O[C@@H]5O[C@H](C(=O)O)[C@@H](O)[C@H](O)[C@H]5O)cc4CC[C@H]3[C@@H]1C[C@@H](O)[C@@H]2O,-8.4,1.1,2.0,9.9,5.7,429.1*
Cc1cc(Cl)ccc1OCC(=O)OC(C)C(=O)NC(N)=O (centres undefined),-3.2,1.1,-4.8,-1.4,-1.5,105.4
COc1ccc(-c2nc(Cn3c(SCc4cccc(F)c4)nc4ccncc43)c(C)o2)cc1OC,8.9,1.1,8.1,36.2,-6.6,237.2*
COc1ccc(-c2c(C#N)c(SCC(N)=O)nc3c2CCCC3)cc1,18.2,1.3,7.5,10.5,/,284.7*
COc1ccc(-c2cc(C(F)(F)F)n3ncc(C(=O)NCc4ccco4)c3n2)cc1,59.2*,1.1,5.7,50.1*[fluorescence artefact?],-65.3,159.5
Clc1ccc2nc(N3CCNCC3)nc(-c3ccccc3)c2c1,6.5,0.9,-8.8,3.0,-41.4,68.2
O=C(NCCn1ccc2ccccc21)c1ccc2c(c1)OCO2,-9.1,1.4,-1.2,-4.2,-3.2,116.1
COc1ccc(NC(=O)Cn2nnc(C(=O)NCc3ccccc3)c2N)cc1Cl,18.8,1.1,12.3,5.2,-1.1,175.9
O=C(O)c1c(F)c(F)c(F)c(F)c1-c1ccc(Cl)cc1,-9.7,1.1,-0.4,-4.6,3.6,108.9
COCCN1CCn2c(nc3cc(NC(=O)c4cccs4)ccc32)C1,73.8*[fluorescence artefact?],1.4,-12.7,42.8,/,17.5
COc1cccc(CNC(=O)c2nnn(CC(=O)Nc3ccc(C)c(C)c3)c2N)c1,35.5,1,8.6,13.0,6.5,287.3*
CC(C)c1ccc(CNc2ccc(N3CCOCC3)cc2)cc1,0.4,1.1,8.4,-1.5,-1.8,529.6*[fluorescence artefact?]
Cn1c(=O)[nH]c(=O)c2c1nc(NCCCn1ccnc1)n2Cc1ccc(F)cc1,1.1,1,9.2,2.4,3.2,131.5
CCNC(=O)CC1C(=O)N(c2ccc(F)cc2)C(=O)N1Cc1ccc(OC)cc1 (centres undefined),54.7*[fluorescence artefact?],1.1,1.7,-2.6,-1.4,138.1
C=CCNc1nc(-c2ccccn2)nnc1-c1ccccc1,5.3,/,-5.8,-7.7,/,96.4
CCCc1nnc(NC(=O)c2ccc(N3C(=O)C4C5C=CC(C5)C4C3=O)cc2)s1 (centres undefined),9.2,1,-4.9,-2.3,/,125.3
CCC(=O)Nc1ccccc1Nc1cc(C#N)c(C#N)cc1[N+](=O)[O-],6.3,1,15.9,5.2,/,112.2
Cc1ccc(NC(=O)Cn2nnc(C(=O)Nc3ccc(C)c(C)c3)c2N)cc1,69.5*[fluorescence artefact?],1,-1.2,25.7,3.4,149.2
Fc1cccc2sc(Nc3nnc(-c4ccccc4)o3)nc12,16.9,1.4,14.3,6.8,-233.7,91.6
CC(C)CC(c1nnnn1Cc1ccccc1)N1CCC(C(N)=O)CC1 (centres undefined),-6.2,1.1,2.5,-12.3,/,210.3*[fluorescence artefact?]
C[C@]12CC[C@@H]3c4ccc(O)cc4C(=O)C[C@H]3[C@@H]1CC[C@@H]2O,3.5,1,4.8,0.9,-13.5,705.4*
COC(=O)c1ccc(S(=O)(=O)N2C3CCC2CC(NC(=O)NC2CCCCC2)C3)cc1 (centres undefined),14.8,1.3,-13.5,57.6*[fluorescence artefact?],4.3,82.7
